An excerpt weighted towards active compounds, which were near 11% of everything screened.
USP30 block – inhibitors of human USP30 deubiquitinase. purified USP30, Ub-rhodamine cleavage fluorescence. inhibition, % at 25 µM. 5.3% of 47,000 active. AID 1645860, 2021
OTUD3 inh – inhibitors of human OTUD3 deubiquitinase; OTU domain-containing protein 3 (Homo sapiens), Q5T2D3; purified OTUD3, Ub-rhodamine fluorescence, 2 h; inhibition, % at 25 µM; 0.7% of 47,000 active
USP17 block – inhibitors of human USP17 deubiquitinase | inhibition, % at 50 µM | AID 1645855, 2021 | 6.5% of 47,000 active | purified USP17, Ub-rhodamine cleavage fluorescence, 3 h
USP28 inh – inhibitors of human USP28 deubiquitinase | purified USP28, Ub-rhodamine cleavage fluorescence, 30 min | Ubiquitin carboxyl-terminal hydrolase 28 (Homo sapiens), Q96RU2 | 3% of 47,000 active | inhibition, % at 25 µM | AID 1645857, 2021
Starred values were filed as active, the others as inactive; x = no result given. No stated cut-off is given here; in the data, active means inhibition above about 30%; inactive means the rest.

SMILES	USP30 block	OTUD3 inh	USP17 block	USP28 inh
O=C(NCCc1c[nH]c2ccccc12)c1noc2c1CCc1sccc1-2	-55	-7	32*	22
O=C(CSc1ccc2nnc(CCNS(=O)(=O)c3ccccc3)n2n1)NCc1ccc(F)cc1	16	8	39*	12
CCN1CCN(CCNC(=O)c2cc3cn(C4CC4)cc3s2)CC1	-144	-21	2	-19
COc1ccc(NC(=O)CSc2nc(-c3ccc4c(c3)OCO4)ccc2C#N)cc1OC	-65	-21	33*	14
CCOc1ccc(C(CC(=O)Nc2cc(C)ccn2)N2Cc3ccccc3C2=O)cc1OC (stereo not drawn)	34*	4	44*	5
O=C(Nc1ccccc1)Nc1nnc2cccc(Cl)n12	-22	-7	-6	-10
Cc1cccc(NC(=O)c2nnn(-c3ccccc3Cl)c2C)c1C	18	5	10	39*
COc1ccc(N2CCn3c(SCC(=O)Nc4cccc(C(F)(F)F)c4)nnc32)cc1	6	-7	-7	-7
Cc1ccc(NC2=NC(c3ccccc3)(C(F)(F)F)C(C#N)=C3C=CC=CN23)cc1 (stereo not drawn)	-56	-2	26	-10
CCN(CC)c1nc(C(=O)N2CCCCC2)nc2nc(C)cc(C)c12	-222	-40	-80	-54
N#Cc1ccc(C(=O)Nc2ccc3c(N4CCCC4)ncnc3c2)cc1	-12	-8	31*	-2
COc1ccc(-c2c3c4n(c(-c5ccccc5)cn4c2C(=O)NC2CCCCC2)CCCC3)cc1	-96	-18	-17	-7
Cc1cc(OCC(=O)Nc2ccccc2F)nc(N2CCCCCC2)n1	0	3	-2	3
CC(=O)N1CCc2sc(S(=O)(=O)NC3CCCCC3)cc2C1	-9	-2	0	0
O=C(Cc1cccs1)Nc1cc(F)c2nc(N3CCOCC3)ccc2c1	-20	0	62*	6
COc1cccc(OC)c1C(=O)Nc1cccc(-c2ccc(N3CCCC3)nn2)c1	5	0	36*	10
CC(NC(=O)COc1ccccc1)c1nc(-c2ccc(Cl)cc2)no1 (stereo not drawn)	2	13	13	6
CCOc1ccc(NC(=O)c2cnc(Nc3ccc(OC)cc3)c3ccccc23)cc1	-12	25	8	-14
N#Cc1ccc(Cn2nnc(-c3cccc(Cl)c3)n2)cc1	7	-3	12	73*
COc1cccc(C2C3=C(CC(c4ccc(Cl)cc4)CC3=O)Nc3ccccc3N2C(=O)CCC(=O)O)c1 (stereo not drawn)	23	10	18	25
Cc1ccc2c(CNCCc3ccccc3C)c(C(=O)O)n(Cc3ccccc3C)c2c1	-82	-20	-35	-19
O=C(Cn1c(=O)[nH]c2ccccc2c1=O)NCc1ccccc1Cl	17	9	40*	6
Cc1ccc(C(C(=O)NC2CCCCC2)N(C(=O)CCCC(=O)Nc2ccccn2)c2ccc(C)cc2C)cc1 (stereo not drawn)	27	20	49*	5
Cc1ccccc1CNC(=O)C1CCN(S(C)(=O)=O)c2ccccc2O1 (stereo not drawn)	1	-1	-11	-5
COc1ccc2c(Sc3ccc(C)cc3)c(C(=O)N3CCCCC3)[nH]c2c1	-6	0	1	0
SMILES	USP30 block	OTUD3 inh	USP17 block	USP28 inh
COc1ccc(OC)c(NC(=O)CSc2nc(C)nc3c2oc2ccccc23)c1	18	13	61*	8
O=C(CN1CCC(Nc2nc3c(c(=O)[nH]2)CCCC3)CC1)NC1CC1	22	15	8	8
Cc1cc(Cl)ccc1OCC(=O)Nc1ccccc1	-3	-3	14	-6
CCN1CCN(c2cc(C)c3cc(NC(=O)c4cncc(Br)c4)ccc3n2)CC1	-44	-11	-16	21
CSc1cccc(NC(=O)COc2cccc3ccccc23)c1	78*	14	41*	35*
O=C(Nc1nnc(C2CC2)s1)c1ccc(OCC2CCCO2)cc1 (stereo not drawn)	-9	5	64*	0
Cc1ccc2nc(-c3cccc(NC(=O)C(C)C)c3)[nH]c2c1	21	2	49*	26
O=C(Nc1ccncc1)c1cc(Br)ccc1F	35*	10	25	14
CN(C(=O)CSc1nnc(-c2ccncc2)o1)C1CCCCC1	x	1	7	x
